Compound activity deposited in PubChem BioAssay by National Center for Advancing Translational Sciences (NCATS).
In the library only some 8.7% were active in any assay of this set; here they are far more common.
Sfp inh = inhibitors of Bacillus subtilis Sfp phosphopantetheinyl transferase; actives 3.5% (n = 310,000); Q9F4F7; Biochemical Sfp PPTase activity, qHTS; Potency, µM, inactives show largest response in the series, negative = inhibition, actives largely listed as inhibitors; AID 1490;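 note: the enzyme is Sfp with the accession as filed and its product quenches rhodamine fluorescence; 0% = enzyme reaction without inhibitor and -100% = no enzyme wells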
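Step 1, compound plus 15 nM Sfp-PPTase, 15 min, room temperature. Step 2, add rhodamine-CoA (5 uM) and BHQ-2-YbbR (12.5 uM). Step 3, read 525/598 nm fluorescence at 0 and 30 min.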
JMJD2A Tudor = blocks the human JMJD2A Tudor domain | AID 504339 | AlphaScreen JMJD2A-Tudor / H3K4me3 peptide binding | Potency, µM (highest dose often 114 µM), for inactives: at the highest dose activity change, negative = inhibition, actives largely listed as inhibitors | O75164 | actives 4.4% (n = 390,000); note: % is set by controls: 0 for no effect and ±100 for the full control effect; nearly all actives have a fitted effect of over 50% in size
12-LOX inh = blocks human arachidonate 12S-lipoxygenase; P18054; purified 12hLO, xylenol orange hydroperoxide absorbance; Potency, µM (series often up to 108 µM), without a hit: at the highest dose activity change, negative = inhibition, actives largely listed as inhibitors; actives 1.1% (n = 580,000); note: % is set by controls: 0 for no effect and ±100 for the full control effect
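Hydroperoxide product was detected by ferrous iron/xylenol orange as the 573 to 405 nm absorbance ratio. Arachidonic acid at 40 uM (final) was turned over for 30 min at room temperature by 150 nM human 12hLO, pH 7.0 Hepes buffer, after 15 min compound preincubation.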
BAZ2B inh = inhibitors of human BAZ2B bromodomain. Q9UIF8. AlphaScreen BAZ2B-H3K14Ac peptide displacement. Potency, µM (highest dose often 114 µM), for the others: top-dose activity change, negative = inhibition, most hits filed as inhibitors. actives 4.4% (n = 360,000); note: % is set by controls: 0 for no effect and ±100 for the full control effect; nearly all actives have a fitted effect of over 60% in size
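In this displacement format the biotinylated H3(5-23) peptide acetylated at Lys14 serves as ligand at 50 nM, with BAZ2B at 50 nM in PBS pH 7.4 containing 0.01% Tween-20. Donor and acceptor beads are 10 ug/mL final.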
G9a block = G9a (human) methyltransferase inhibition; AID 504332; G9a H3K9 monomethylation, AlphaScreen, 2 h; Q96KQ7; Potency, µM (series often up to 102 µM), for inactives: top-dose activity, negative = inhibition, most hits filed as inhibitors; actives 8.8% (n = 350,000); note: % is set by controls: 0 for no effect and ±100 for the full control effect; nearly all actives have a fitted effect of over 75% in size
Target sequence (Q96KQ7 913-1193 limits assumed): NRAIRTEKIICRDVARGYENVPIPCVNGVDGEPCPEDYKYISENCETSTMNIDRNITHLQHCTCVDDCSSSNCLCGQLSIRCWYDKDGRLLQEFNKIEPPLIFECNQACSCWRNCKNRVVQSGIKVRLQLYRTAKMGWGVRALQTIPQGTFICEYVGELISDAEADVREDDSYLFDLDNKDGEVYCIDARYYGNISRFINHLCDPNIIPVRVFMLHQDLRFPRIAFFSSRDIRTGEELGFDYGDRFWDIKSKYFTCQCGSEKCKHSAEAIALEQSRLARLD
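Using a bead-based AlphaScreen, monomethylated H3K9 product from 2 h room-temperature reactions (G9a 20 nM, peptide 500 nM, SAM 20 uM) was detected with 0.5 ug/mL rabbit anti-H3K9me1 antibody.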
HP1b chromo inh = HP1-beta chromodomain-methylated histone interaction inhibition; P83916; AID 540317; actives 0.56% (n = 390,000); AlphaScreen HP1-beta / biotin-H3K9me3 peptide binding; Potency, µM (series often up to 114 µM), for the others: top-dose activity change, negative = inhibition, actives largely listed as inhibitors; note: nearly all actives have a fitted effect of over 70% in size
Target sequence (P83916 whole entry, looked up): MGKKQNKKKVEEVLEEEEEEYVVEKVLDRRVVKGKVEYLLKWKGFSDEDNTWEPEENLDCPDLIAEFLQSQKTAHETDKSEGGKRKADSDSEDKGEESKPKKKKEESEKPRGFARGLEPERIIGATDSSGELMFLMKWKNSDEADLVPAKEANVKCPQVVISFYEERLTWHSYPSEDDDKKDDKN
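AlphaScreen: HP1-beta (50 nM) preformed 30 min with biotin-H3(1-18)K9me3 peptide (50 nM) in PBS pH 7.4, 0.01% Tween-20. Compound added for 30 min at RT, then streptavidin donor/nickel chelate acceptor beads (10 ug/mL) for 30 min.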
An asterisk follows results filed as active; ? = inconclusive; · = no result shown; [ ] = remark or other dose. Calls come from the whole dose curve; as a rule, active = well fitted curve in the direction sought with a large enough effect; inconclusive = small, poorly fitted or top-dose-only effect, or another doubt; inactive = no such curve, though single readings can be large; an effect the other way counts as inactive or inconclusive. Potency is the fitted concentration of half-maximal effect.

SMILES	Sfp inh	JMJD2A Tudor	12-LOX inh	BAZ2B inh	G9a block	HP1b chromo inh
CC(C)(COP(=O)(O)OP(=O)(O)OC[C@H]1O[C@@H](n2cnc3c(N)ncnc32)[C@H](O)[C@@H]1OP(=O)(O)O)C(O)C(=O)NCCC(=O)NCCS (stereo partly specified)	40µM*	·	·	·	-30%[12.7 µM]	·
CC(C)(O)/C=C1/Oc2ccccc2C1N1CCCCC1 (stereo unspecified)	4%	-1%	172%	-6%	50µM*	38%
Cc1cc(N2CCCC2)ccc1NC(=O)CN1C(=O)NC2(CCCCC2)C1=O	·	-36%	-11%	-35%	3.5µM*	-19%
CCOc1cc(CNc2ccc(N3CCOCC3)c(C(=O)O)c2)cc(Br)c1OCC	·	·	69%	·	·	·
COc1ccccc1Nc1ccc2c(O)cc(S(=O)(=O)O)cc2c1	·	20µM*	10µM*	·	·	22µM*
Cc1ccccc1COC(=O)c1cc([N+](=O)[O-])ccc1N1CCOCC1	17%	?	0%	-30%	?	2%
COc1cccc(C(=O)N2CCN(Cc3ccccn3)CC2)c1	45µM*	3.5µM*	?	20µM*	45µM*	-23%
COc1ccccc1NS(=O)(=O)c1cc(NC(=O)CCC2CCCC2)ccc1N1CCOCC1	13%	-15%	2%	?	1.4µM*	36%
COc1cccc(-c2nc3cc(SC)ccc3cc2CN(C)Cc2ccno2)c1	·	·	6%	·	·	·
N#Cc1c(N)oc(-c2cccs2)c1-c1cccs1	-9%	?	1%	-11%	13µM*	5%
COc1cc(/C=C2/C(=O)NN(c3ccc(Cl)cc3)C2=O)cc(OC)c1O	-2%	50µM*	0%	35µM*	?	?
CN1C=CC=C/C1=C1\SC(=S)N(N)C1=O	-64%	1%	-29%	-27%	28µM*	30%
CC[N+](C)(CC)CC(C[N+](C)(CC)CC)OCc1ccccc1	·	·	14µM*	·	·	·
C/C(=N/NS(=O)(=O)c1ccc(C)cc1C)c1ccc2c(c1)OCO2	?	-23%	?	-15%	·	27%
COc1ccc(/C=N/NC(=O)c2cccnc2)cc1Cn1nc([N+](=O)[O-])c(Br)c1C	3%	·	-1%	-24%	50µM*	·
Cc1cc(C(F)(F)F)nn1Cc1n[nH]c(=S)n1-c1cccc(Cl)c1	-8%	?	?	-2%	25µM*	34%
CCOC(=S)N/C(=N\S(C)(=O)=O)c1ccccc1	20µM*	-11%[11.4 µM]	?	-19%	16µM*	19%
Oc1ccccc1-c1nc(NCc2ccco2)c2ccccc2n1	?	-20%	?	-12%	5%[12.7 µM]	13%
CCCC(=O)Nc1ccc(-c2nc3ccc(C)cc3o2)cc1	·	·	-4%	·	·	·
CNC(=O)[C@@H](C1CC1)N1CCC[C@H]1C(=O)NCC1CC1	·	·	3%[176 µM]	·	·	·
COc1ccc(Nc2cc(C(=O)NCCCN(C)C3CCCCC3)c3ccccc3n2)cc1	·	?	-14%	·	-35%[59 µM]	?
N#Cc1ncn(CC(=O)NCC(=O)Nc2ccccc2Br)n1	·	·	20%	·	·	·
COCc1noc([C@@H]2CN(C(=O)c3cc4ccccc4[nH]3)C[C@H]2C(N)=O)n1	·	·	60%	·	·	·
COc1ccc2c(c1)C=C(CN1CCN(Cc3ccccc3C)C(CCO)C1)CO2 (stereo unspecified)	12%	50µM*	38%	?	?	-30%
COC(=O)CSc1nc(-c2ccccc2)cc(-c2ccco2)c1C#N	?	?	0%	71µM*	8%[0.501 µM]	9%
SMILES	Sfp inh	JMJD2A Tudor	12-LOX inh	BAZ2B inh	G9a block	HP1b chromo inh
CCC(C(=O)Nc1cc(-c2cn3cccnc3n2)ccc1C)c1ccccc1 (stereo unspecified)	·	22µM*	-15%	3%	8%[59 µM]	29%[57 µM]
COc1ccccc1C1=NOC(C(=O)NCCc2ccccc2)C1 (stereo unspecified)	·	·	1%	·	·	·
CN(C)c1ccc(N/C=C/C(=O)c2ccco2)cc1	56µM*	?	?	35µM*	7.1µM*	-38%
Cc1nnn2c(C(=O)N3CCOCC3)cccc12	·	·	95%[176 µM]	·	·	·
COc1ccc(-c2nc(C)c(C(=O)N3CCN(C(C#N)c4ccc(F)cc4)CC3)s2)cc1OC (stereo unspecified)	·	·	-13%	·	·	·
CCc1ccc(S(=O)(=O)O)cc1	21%	·	·	·	-47%[12.7 µM]	·
O=C(c1ccsc1)N1CCC(c2n[nH]c(=O)n2Cc2ccc(F)cc2)CC1	·	·	-1%	·	·	·
O=C(O)CCCN(Cc1cccc(Br)c1)S(=O)(=O)c1ccc(Br)cc1	79µM*	-7%	-13%	3%	19%	23%
Cc1c(C(=O)O)c(O)cc2c1C(=O)c1c(O)c([C@@H]3O[C@H](CO)[C@@H](O)[C@H](O)[C@H]3O)c(O)c(O)c1C2=O	·	25µM*	-8%	·	·	?
Cc1ccc(C(=O)NNC(=O)/C=C\C(=O)O)cc1	?	-12%	1%	?	50µM*	40%
O=C(Nc1ccccc1)[C@H]1O[C@H](CCN2CCOCC2)CC[C@@H]1O	·	·	30%[176 µM]	·	·	·
Cc1ccc(-n2c(=O)c3ccc(C(=O)NCc4ccco4)cc3n(Cc3ccccc3Cl)c2=O)cc1	·	-10%	-25%	·	1.6µM*	25%
O=C(NCC(c1ccco1)N1CCc2ccccc21)c1cccc([N+](=O)[O-])c1 (stereo unspecified)	·	56µM*	?	50µM*	4%[2.33 µM]	-11%
